Source: PubChem BioAssay AID1650 (Southern Research Specialized Biocontainment Screening …, 2009)
Results with a measured potency or affinity are listed apart. Values without a mark were called inactive. The rule behind the calls is not given here.

Test: host cell cytotoxicity of antiviral hits, dose response, cytotoxicity control for West Nile virus antiviral project, secondary assay (AID 1650)
Settings: Mammalian host cell viability, cytotoxicity counter-screen; series mostly up to 20 µM; viability: at the top concentration

SMILES	viability
c1ccc2c(c1)Sc1ccccc1N2CC1CN2CCC1CC2 (centres undefined)	87% [at 10 µM]
CN(C)CCN(CC1CCCN(Cc2ccccc2F)C1)C(=O)Cc1ccc(F)c(F)c1 (centres undefined)	89.5%
Cc1ccc2c(c1)[C@@H]1CN(C)CC[C@@H]1N2C(=O)Nc1cccc(C(F)(F)F)c1	81.5% [at 10 µM]
O=C(N/N=C/c1c(O)n(CCc2ccccc2)c(=O)[nH]c1=O)c1ccccc1O	95.3%
CC(C)c1oc(=O)cc2c1[C@@H](O)[C@H]1OC(=O)[C@@]3(C)CC[C@@H](O)[C@@]2(C)C13 (some centres undefined)	86.6% [at 10 µM]
O=c1c2ccccc2nc(/C=C/c2ccccc2O)n1-c1ccccc1O	75.6%
CC(C)c1oc(=O)cc2c1[C@@H](O)[C@H]1OC(=O)[C@@]3(C)C[C@@H](O)[C@@H](O)[C@@]2(C)C13 (some centres undefined)	92.9% [at 10 µM]
O=C1/C(=C\c2ccccc2)C2OCC=C3CN4CCC56c7ccccc7N1C5C2C3CC46 (centres undefined)	78.2%
CCN(CC)c1nc2c(C)cccn2c(=O)c1C=C1C(=O)NC(=O)NC1=O	93.5%
